Only some compounds are listed: those with a hit (about 2.4% of all), similar ones and a draw of the others.
Pol eta inh-1 – qHTS for Inhibitors of Polymerase Eta | Potency, µM (highest dose often 114 µM), for inactives: at the highest dose activity change, negative = inhibition, actives largely listed as inhibitors | recombinant Pol eta, fluorescent DNA replication assay | DNA polymerase eta (Homo sapiens), Q9Y253 | 1.2% of 390,000 active; further: on the % scale 0 is the no-effect control and ±100 the full control effect
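Pol eta (10 nM) was preincubated with compounds for 15 min at room temperature, after which fluorescent replication substrate (50 nM final) was added to start the reaction. Fluorescence was read kinetically at 0 and 10 min.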
POLB inh – qHTS Assay for Inhibitors of DNA Polymerase Beta; 1.3% of 340,000 active; AID 485314, 2010; Pol beta primer extension/strand displacement, fluorescence kinetic; Potency, µM (doses to about 114 µM), without a hit: at the top dose activity change, negative = inhibition, hits mostly inhibitors; further: on the % scale 0 is the no-effect control and ±100 the full control effect
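Pol beta (10 nM) and compounds were preincubated 15 min at room temperature, then 50 nM substrate (final) started primer extension/strand displacement. Reads were taken at 0 and 10 min; concentration-response data were fitted to a four-parameter Hill equation.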
APEX1 inh – qHTS Assay for Inhibitors of the Human Apurinic/apyrimidinic Endonuclease 1 (APE1); AID 2517, 2012; 0.35% of 350,000 active; recombinant APE1, TAMRA/BHQ-2 abasic DNA cleavage fluorescence; Potency, µM (highest dose often 65.8 µM), inactives show at the highest dose activity change, negative = inhibition, hits mostly inhibitors; DNA repair nuclease/redox regulator APEX1 (Homo sapiens), P27695;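 further: plate controls were vehicle for no effect and reference inhibitor for full effect; nearly all actives have a fitted effect of over 55% in size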
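Kinetic fluorescence read (525 ex/598 em nm, three reads 60 s apart) of AP-site incision; signal = third minus first read. Enzyme 0.75 nM, dual-labelled THF duplex 50 nM, compound preincubation 15 min RT.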
POLI inh – qHTS for Inhibitors of Polymerase Iota; Pol iota fluorescent replication assay, 10 min; AID 588590, 2011; Potency, µM (series often up to 115 µM), without a hit: at the top dose activity, negative = inhibition, actives largely listed as inhibitors; 1% of 390,000 active
Target sequence (Q9UNA4 whole entry, looked up): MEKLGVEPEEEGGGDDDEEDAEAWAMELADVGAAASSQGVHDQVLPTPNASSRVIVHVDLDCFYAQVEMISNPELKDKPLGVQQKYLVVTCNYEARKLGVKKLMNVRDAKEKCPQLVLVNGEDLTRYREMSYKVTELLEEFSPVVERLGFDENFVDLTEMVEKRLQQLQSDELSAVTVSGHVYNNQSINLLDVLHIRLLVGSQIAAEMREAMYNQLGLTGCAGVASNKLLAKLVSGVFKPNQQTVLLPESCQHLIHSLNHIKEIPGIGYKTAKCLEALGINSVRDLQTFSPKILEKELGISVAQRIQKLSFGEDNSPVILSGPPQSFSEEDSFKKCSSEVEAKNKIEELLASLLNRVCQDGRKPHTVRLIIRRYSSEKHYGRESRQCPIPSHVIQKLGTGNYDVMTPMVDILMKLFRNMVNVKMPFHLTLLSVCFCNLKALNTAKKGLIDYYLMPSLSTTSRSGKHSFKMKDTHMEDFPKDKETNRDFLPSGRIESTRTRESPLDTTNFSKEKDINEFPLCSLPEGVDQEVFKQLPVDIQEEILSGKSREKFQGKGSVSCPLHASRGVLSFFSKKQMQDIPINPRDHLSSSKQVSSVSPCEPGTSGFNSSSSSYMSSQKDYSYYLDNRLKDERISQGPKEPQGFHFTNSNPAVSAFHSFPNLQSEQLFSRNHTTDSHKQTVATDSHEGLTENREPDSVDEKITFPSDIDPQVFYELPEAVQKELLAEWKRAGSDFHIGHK
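Pol iota at 10 nM preincubated 15 min with compounds at room temperature; reaction started with fluorescent substrate, 50 nM final. Fluorescence read kinetically at 0 and 10 min; buffer-only wells as negative control.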
GLS inhibitor – qHTS for Inhibitors of Glutaminase (GLS); Potency, µM (top dose mostly 45.5 µM), for inactives: at the top dose activity change, negative = inhibition, usual class: inhibitors; 0.21% of 410,000 active; GLS enzymatic activity, qHTS titration; further: on the % scale 0 is the no-effect control and ±100 the full control effect
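Compounds were pin-transferred onto hKGA, after which L-glutamine (1 mM solution) and a detection mix of glutamate oxidase, HRP and Amplex Red were added. Initial and 30 min RT fluorescence reads were collected.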
Pol kappa inh-1 – qHTS for Inhibitors of Polymerase Kappa; DNA polymerase kappa (Homo sapiens), Q9UBT6; purified Pol kappa, fluorescent DNA synthesis assay, 10 min; Potency, µM (titrated, usually from 107 µM), for inactives: at the top dose activity, negative = inhibition, usual class: inhibitors; 0.53% of 400,000 active; AID 588579, 2011; further: on the % scale 0 is the no-effect control and ±100 the full control effect
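Here, compound and 10 nM enzyme are combined for 15 min at room temperature; adding 50 nM substrate (final) starts DNA synthesis, tracked by fluorescence at 0 and 10 min against buffer-only wells.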
TbPGK inh – qHTS for inhibitors of Phosphogylcerate Kinase: Hit Validation Screen. 79% of 500 active. Potency, µM (titrated, usually from 57.5 µM), without a hit: at the highest dose activity change, negative = inhibition, most hits filed as inhibitors. shares compounds with Pol kappa inh-1. TbPGK coupled GAPDH assay, Kinase-Glo luminescence; further: on the % scale 0 is the no-effect control and ±100 the full control effect; nearly all actives have a fitted effect of over 65% in size
Pol iota confirm – qHTS for Inhibitors of Polymerase Iota: Confirmatory Assay for Cherry-picked Compounds. shares compounds with Pol kappa inh-1. Pol iota primer extension, TAMRA/BHQ fluorescence. Potency, µM, hits mostly inhibitors. 77% of 1,500 active. AID 720496, 2013
Pol kappa inh-2 – qHTS for Inhibitors of Polymerase Kappa: Confirmatory Assay for Cherry-picked Compounds. shares compounds with Pol eta inh-1. purified Pol-kappa, fluorescent strand-displacement substrate. Potency, µM, most hits filed as inhibitors. 76% of 920 active. AID 720501, 2013
Pol eta inh-2 – qHTS for Inhibitors of Polymerase Eta: Confirmatory Assay for Cherry-picked Compounds; Pol eta primer extension, TAMRA/BHQ fluorescence, 10 min; shares compounds with Pol eta inh-1; 64% of 2,600 active; Potency, µM, actives largely listed as inhibitors; AID 720502, 2013
An asterisk follows results filed as active; ? = inconclusive; · = no result given. The call rests on the fitted dose curve; in most records, active means well fitted curve in the direction sought with a large enough effect; inconclusive means small, poorly fitted or top-dose-only effect, or another doubt; inactive means no such curve, though single readings can be large; an effect the other way counts as inactive or inconclusive. Potency means the concentration at half of the fitted maximal effect.

SMILES | Pol eta inh-1 | POLB inh | APEX1 inh | POLI inh | GLS inhibitor | Pol kappa inh-1 | Pol iota confirm | Pol eta inh-2 | others
O=C(COC(=O)c1cn(-c2ccccc2)nc1-c1cccnc1)NC1CC1 | -22.3% | 34.3% | -1.5% | 35.0% | -1.4% | -1.7% | · | ·
CN1/C(=C\C=C2/C(=O)Oc3ccccc3C2=O)C(C)(C)c2ccccc21 | 89.1µM* | 44.7µM* | -4.5% | -10.9% | -20.7% | ? | 75.2* | 53.6* | Pol kappa inh-2=23.8*
Cc1ccc(NC(=O)CN2C(=O)N/C(=C\c3cccn3-c3cccc(-c4nn[nH]n4)c3)C2=O)cc1 | · | · | · | · | · | · | 26.7* | 75.7* | Pol kappa inh-2=21.2*
CCC1=Nc2cc(C(=O)NC(C)c3ccccc3)ccc2Sc2ccc(Cl)cc21 (stereo unspecified) | -14.3% | -21.7% | · | 10.4% | 10.9% | 0.0% | · | ·
Cc1cc(OCC(=O)NCCN2CCOCC2)c2c(C)c(C)c(=O)oc2c1 | -0.4% | -13.3% | -8.7% | -16.6% | 7.5% | 3.7% | · | ·
COc1cc(C(=O)N[C@H](C(=O)NC2CCCc3ccccc32)C(C)C)cc(OC)c1OC (stereo partly specified) | -13.3% | · | 6.8% | 17.9% | 3.3% | -11.4% | · | ·
O=C(N/N=C/c1cc(Cl)cc([N+](=O)[O-])c1O)NC12CC3CC(CC(C3)C1)C2 | 7.94µM* | 14.1µM* | -1.4% | 10.8% | 8.91µM* | -0.3% | · | 67.5* | TbPGK inh=14.6µM*
O=C(Nc1cccc(S(=O)(=O)N2CCOCC2)c1)c1ccc(=O)[nH]c1 | -20.5% | · | 17.7% | 59.8% | -1.0% | -1.6% | · | ·
COc1nc(-c2ccccc2)ccc1-c1noc(-c2ccccc2Br)n1 | -21.5% | -16.0% | · | ? | -10.9% | ? | · | ·
COc1ccc(NC(=O)Nc2cc(C)cc(C)c2)cn1 | -12.6% | 7.1% | -4.9% | 5.3% | -11.2% | -5.6% | · | ·
CCc1ccc(C(=O)c2cn(CC(=O)Nc3ccc4c(c3)OCO4)c3cc(OC)c(OC)cc3c2=O)cc1 | 79.4µM* | 6.31µM* | · | 51.7% | 4.5% | 4.5% | 42.3* | ·
Nc1[nH]n(-c2ccccc2)c(=O)c1N=Nc1ccccc1[N+](=O)[O-] | 7.2% | 16.6% | 5.9% | ? | -2.3% | -5.4% | · | ·
COc1ccc(OC)c(N2C(=O)[C@@H]3C(c4ccccc4Cl)=NO[C@@H]3C2=O)c1 | 1.26µM* | -87.8% | ? | 3.55µM* | 11.2µM* | 20µM* | 16.8* | 16.9* | TbPGK inh=5.8µM*
C/C(C/C(C)=C1/SC(=S)NC1=O)=C1\SC(=S)NC1=O | 3.55µM* | 15.8µM* | ? | 3.55µM* | -26.0% | 20µM* | 29.9* | 6.01*
O=C(c1cnn(-c2cccc(F)c2)c1)c1ccccc1O | -2.5% | 0.5% | 7.9% | 6.0% | 5.2% | -13.9% | · | ·
CCCOc1cccc(C(=O)N2CCN(C(=O)C3CCCO3)CC2)c1 (stereo unspecified) | 1.3% | -12.6% | 39.5% | 27.9% | 18.5% | -2.2% | · | ·
Cc1ccccc1NC(=O)NC1CCCCC1C (stereo unspecified) | -8.1% | 0.4% | 1.8% | 4.0% | -2.9% | -10.0% | · | ·
NC1=C(Cl)C(=O)c2ccc(S(N)(=O)=O)cc2C1=O | 10µM* | · | · | 3.98µM* | -6.5% | -19.0% | 75.2* | 37.9*
COc1cccc(N=c2oc3ccc(OC)cc3cc2-c2nc3ccccc3[nH]2)c1 | 44.7µM* | ? | 6.3% | ? | -25.7% | -35.8% | 33.6* | 75.7*
O=C1C2C3C=CC(C4CC34)C2C(=O)N1/N=C/c1ccc(-c2ccc(Cl)cc2[N+](=O)[O-])o1 (stereo unspecified) | -17.0% | 0.3% | 5.6% | 2.5% | 2.3% | -10.5% | · | ·
Cc1cc(C)c2nc(-c3ccccn3)cc(C(=O)Nc3ccc(S(=O)(=O)Nc4onc(C)c4C)cc3)c2c1 | 8.91µM* | ? | ? | 8.91µM* | -11.3% | ? | 21.2* | 8.49*
O=C1CC(=O)NC(SCC(=O)Nc2ccccc2[N+](=O)[O-])=N1 | 5.62µM* | ? | -41.9% | 2.82µM* | 156.8% | 39.8µM* | 11.9* | 6.01* | TbPGK inh=10.3µM*
COc1ccccc1CNc1nc(NCc2ccc(C)cc2C)c2sccc2n1 | · | · | · | · | 2.0% | · | · | ·
CCOC(=O)c1cnc2nc(NCc3ccc(OCC)cc3)[nH]n2c1=O | -17.1% | 6.9% | · | 13.8% | 12.6% | 0.0% | · | ·
Cc1ccc(S(=O)(=O)N2CCOCC2)cc1NC(=O)COC(=O)C1(C)CC1(Cl)Cl (stereo unspecified) | -8.4% | · | 4.7% | 3.1% | -1.1% | -8.3% | · | ·
O=C(O)c1[nH]c2ccccc2c1C(c1cc(Cl)cc([N+](=O)[O-])c1O)c1c(C(=O)O)[nH]c2ccccc12 | 20µM* | 35.5µM* | -1.7% | 17.8µM* | -9.7% | 50.1µM* | 75.2* | 26.9*
Cc1ccc(C(=O)O)cc1-c1ccc(C=C2C(=O)c3ccccc3C2=O)o1 | 7.94µM* | 31.6µM* | -7.0% | ? | 0.0% | 79.4µM* | 42.3* | 26.9*
Cc1c(CCC(=O)O)c(=O)oc2c(C)c3occ(-c4ccc(Br)cc4)c3cc12 | 17.8µM* | 42.5% | ? | 142.6% | 118.9% | -4.9% | 33.6* | ?

Bioassay records: PubChem BioAssay, National Center for Advancing Translational Sciences (NCATS)
